Screening data from PubChem.
Rows were chosen to be rich in hits. Some 4.3% of all compounds tested hit in one or more screens of this group.
TRPM1 prom inh: inhibitors of MITF-driven TRPM1 promoter in melanoma cells; SK-MEL-5 TRPM1 promoter luciferase, 24 h; inhibition, % at 12.5 µM; 330,000 tested, 0.83% active; AID 488899;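 active = mean inhibition across replicates of 60% or more, whatever share of single replicates reaches that level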
HIF-2a block: inhibitors of HIF-2a | 786-0 RCC cells HIF-2a reporter, luciferase luminescence, overnight | inhibition, % at 18.8 µM | 360,000 tested, 0.72% active;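 active = inhibition of the luminescence signal of 40% or more relative to plate controls, in a single-dose primary screen at 18.75 µM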
CF NFkB block: inhibitors of cystic fibrosis induced NF-kB; KKLEB NF-kB-GFP reporter, PAF-induced, GFP fluorescence overnight; inhibition, % at 5 µM; 360,000 tested, 0.86% active; AID 588850;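 active = at least 50% inhibition at 5 µM, scaled per plate between neutral and stimulator controls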;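 note: PAF is a Pseudomonas aeruginosa culture filtrate used as stimulus; plate controls were PAF-stimulated DMSO wells for no effect and unstimulated DMSO wells for full effect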
CHOP inh: CHOP inhibition in unfolded protein response; 220,000 tested, 3.8% active; inhibition, % at 10 µM; CHO-K1 CHOP-promoter luciferase, tunicamycin-induced, 15-18 h;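 active = compounds that reduced the stress-induced luciferase reporter signal by more than about 70% of percent inhibition, limit read from the data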;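 note: 0% = tunicamycin plus vehicle and 100% = wells without tunicamycin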
KKLEB cytotox: reduces viability of KKLEB cystic fibrosis airway cells. 360,000 tested, 0.36% active. AID 602141. KKLEB CF airway cells viability, ATPlite luminescence, overnight; hits give low values; cells stimulated with P. aeruginosa culture filtrate. activity change (cytotoxicity), % at 5 µM;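 active = corrected activity change at or below -50% at 5 µM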
Peg3 promoter: Peg3 promoter activity inhibition | HeLa PEG-Prom luciferase reporter, luminescence, overnight | inhibition, % at 20 µM | 360,000 tested, 1.7% active | AID 588405;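 active = inhibition of at least 50% at 20 µM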
CF NFkB inh conf: confirmation of cystic fibrosis induced NF-kB inhibitors. shares compounds with CF NFkB block. KKLEB CF airway cells, PAF-induced NF-kB-GFP fluorescence, overnight. inhibition, % at 5 µM. 1,300 tested, 64% active; in the data active = inhibition above about 40%;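 note: stimulus PAF is a Pseudomonas aeruginosa filtrate and not platelet activating factor; plate controls were DMSO wells with stimulus for no effect and unstimulated DMSO wells for full effect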
The depositor's hits bear a star.

For O=C(Cn1cc(COc2ccc(Cl)c(Cl)c2)nn1)NS(=O)(=O)c1ccccc1C(F)(F)F the results were HIF-2a block 4, CF NFkB block -7, KKLEB cytotox 4 and Peg3 promoter -7.
Screening CC(=O)Nc1ccc(NC(=O)CCOc2ccccc2C)cc1 returned TRPM1 prom inh 8, HIF-2a block 8, CF NFkB block -9, KKLEB cytotox -7 and Peg3 promoter -3.
CN(CCCS(=O)(=O)[O-])c1ccc(/C=C/c2ccc3ccccc3[n+]2C)cc1 was read as TRPM1 prom inh -5, HIF-2a block 6, CF NFkB block -5, KKLEB cytotox -4 and Peg3 promoter 1.
Screening COc1cc(/C=N/NC(=O)Nc2cccc3nsnc23)cc(OC)c1OC returned TRPM1 prom inh -30, HIF-2a block 9, CF NFkB block 64*, CHOP inh 84*, KKLEB cytotox -25, Peg3 promoter 22 and CF NFkB inh conf 77*.
Screening Cc1ccc(C)c(N2N=C(C(=O)OCC(=O)N(C)c3ccccc3)CCC2=O)c1 returned TRPM1 prom inh -1, HIF-2a block 9, CF NFkB block 1, KKLEB cytotox 9 and Peg3 promoter 4.
CCOC(=O)[C@@H]1[C@H]2COc3ccc(Br)cc3[C@H]2N2C(=O)N(c3ccc(C)cc3)C(=O)[C@]12C was read as TRPM1 prom inh 7, HIF-2a block 17, CF NFkB block 51*, KKLEB cytotox -11, Peg3 promoter 13 and CF NFkB inh conf 42*.
For O=C(Nc1ccccc1)OCCOc1ccc(Cl)cc1Cl the results were TRPM1 prom inh -13, HIF-2a block -138, CF NFkB block -10, KKLEB cytotox 4 and Peg3 promoter -78.
CN(C)c1ccc(C(=O)c2ccc(O)cc2O)cc1 was read as TRPM1 prom inh -56, HIF-2a block -142, CF NFkB block 10, CHOP inh 2, KKLEB cytotox 10 and Peg3 promoter -219.
Cc1noc(C)c1COC(=O)c1cc2c(C)nn(-c3ccc(F)cc3)c2s1 was read as TRPM1 prom inh 8, HIF-2a block 21, CF NFkB block 51*, KKLEB cytotox -31, Peg3 promoter 14 and CF NFkB inh conf 8.
Cc1ccc(CNc2ncnc3ccc(-c4ccc(CO)o4)cc23)o1 was read as HIF-2a block 34, CF NFkB block 53*, KKLEB cytotox -34, Peg3 promoter 28 and CF NFkB inh conf 81*.
C=CCNc1nc(NCCOC)c2sc(-c3ccccc3)cc2n1 was read as HIF-2a block -63, CF NFkB block -59, KKLEB cytotox 4 and Peg3 promoter -21.
`COc1ccc(C(=O)Nc2cc(C(=O)c3ccccc3)c(C)oc2=O)cc1` gave TRPM1 prom inh -8, HIF-2a block -76, CF NFkB block 0, CHOP inh -70, KKLEB cytotox -9 and Peg3 promoter -191.
Cc1ccc(NC(=O)Cc2nnc(SCC(=O)NC3CCCC3)n2C)cc1 was read as TRPM1 prom inh -1, HIF-2a block 6, CF NFkB block 0, KKLEB cytotox 6 and Peg3 promoter 5.
CC1(O)CC(c2ccc(Cl)cc2)=NN1C(=O)c1ccc(Cl)cc1 (stereo not given) was read as TRPM1 prom inh -4, HIF-2a block 16, CF NFkB block 58*, KKLEB cytotox -38, Peg3 promoter 8 and CF NFkB inh conf 76*.
CC(C)(C)OC(=O)NCC(=O)Oc1cc2oc(=O)cc(-c3ccccc3)c2cc1Cl was read as TRPM1 prom inh -16, HIF-2a block 13, CF NFkB block 53*, CHOP inh -2, KKLEB cytotox 1, Peg3 promoter 6 and CF NFkB inh conf 90*.
Screening O=C(OCC(=O)N1CCc2ccccc21)c1c2c(nc3ccccc13)CCCC2 returned TRPM1 prom inh 1, HIF-2a block -109, CF NFkB block 6, CHOP inh 11, KKLEB cytotox -7 and Peg3 promoter -29.
For OC(CN(Cc1ccccc1)Cc1ccccc1)c1ccccc1 (stereo not given) the results were TRPM1 prom inh 24, HIF-2a block 3, CF NFkB block -6, KKLEB cytotox -8 and Peg3 promoter 11.
Cc1ccc(-n2c(SCC(=O)O)nc3sc4c(c3c2=O)CCCC4)cc1 was read as TRPM1 prom inh -2, HIF-2a block 17, CF NFkB block -19, CHOP inh 5, KKLEB cytotox 14 and Peg3 promoter 8.
For CC1Sc2ccc(Cl)cc2-c2nc(N)ncc21 (stereo not given) the results were TRPM1 prom inh 6, HIF-2a block 28, CF NFkB block 66*, CHOP inh 57, KKLEB cytotox -24, Peg3 promoter 9 and CF NFkB inh conf 77*.
For CCOC(=O)N1CCC(NC(=O)c2ccc3c(c2)N=C(C)c2c(C)ccc(C)c2S3)CC1 the results were TRPM1 prom inh 59, HIF-2a block 24, CF NFkB block 57*, KKLEB cytotox -18, Peg3 promoter 21 and CF NFkB inh conf 58*.
Screening O=C(COc1ccc(Cl)cc1)Nc1ncc([N+](=O)[O-])s1 returned TRPM1 prom inh -12, HIF-2a block -240, CF NFkB block 57*, CHOP inh 33, KKLEB cytotox -49, Peg3 promoter -111 and CF NFkB inh conf 75*.
Nc1ncnc(NC2CCS(=O)(=O)C2)c1[N+](=O)[O-] (stereo not given) was read as TRPM1 prom inh 12, HIF-2a block 11, CF NFkB block 52*, CHOP inh 24, KKLEB cytotox -6, Peg3 promoter -25 and CF NFkB inh conf 35.
C#CCn1c(C)cc(C)c(S(=O)(=O)c2ccccc2)c1=O was read as TRPM1 prom inh -26, HIF-2a block -148, CF NFkB block -8, CHOP inh -14, KKLEB cytotox 7 and Peg3 promoter -116.
COc1ccc(Nc2nnc(SCC3CCCO3)s2)cc1 (stereo not given) was read as TRPM1 prom inh -46, HIF-2a block -150, CF NFkB block 12, CHOP inh -1, KKLEB cytotox 8 and Peg3 promoter -137.
C[C@@H]1C[C@H]2[C@@H]3CCC4=CC(=O)C=C[C@]4(C)[C@@]3(Cl)[C@@H](O)C[C@]2(C)[C@@]1(OC(=O)c1ccco1)C(=O)CCl was read as TRPM1 prom inh 2, HIF-2a block 25, CF NFkB block 89*, KKLEB cytotox 22, Peg3 promoter 68* and CF NFkB inh conf 29.
Screening COc1ccc(-c2cc(C(F)(F)F)nc(N3CCN(c4ccc(F)cc4)CC3)n2)cc1OC returned TRPM1 prom inh -4, HIF-2a block 3, CF NFkB block 54*, CHOP inh -4, KKLEB cytotox -34, Peg3 promoter 20 and CF NFkB inh conf 41*.
For O=C(COC(=O)c1c[nH]c2ccccc12)NC1CCCCC1 the results were TRPM1 prom inh 11, HIF-2a block -65, CF NFkB block -3, KKLEB cytotox -25 and Peg3 promoter -36.
